Source: PubChem
HP1b chromo inh: inhibitors of HP1-beta chromodomain binding to methylated histone tails | hit rate 0.56% among 390,000 | Potency, µM (top dose mostly 114 µM), for inactives: top-dose activity change, negative = inhibition, hits mostly inhibitors | P83916 | AlphaScreen HP1-beta / biotin-H3K9me3 peptide binding | AID 540317; also: nearly all actives have a fitted effect of over 70% in size
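Compound inhibition of the preformed complex between 50 nM HP1-beta and 50 nM biotinylated H3K9me3 peptide was read by AlphaScreen. Buffer was PBS pH 7.4 with 0.01% Tween-20. Incubations ran 30 min at room temperature, with 10 ug/mL donor/acceptor beads.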
PLK1 PBD block: inhibitors of human PLK1 polo-box domain binding | Potency, µM, without a hit: max response, negative = inhibition, actives largely listed as inhibitors | hit rate 2.8% among 360,000 | P53350 | Plk1 PBD binding of FITC phosphopeptide, fluorescence polarization | AID 720504; also: series mostly up to about 57 µM; % is scaled to controls: 0 for no effect and ±100 for the full control effect; nearly all actives have a fitted effect of over 65% in size
G9a block: blocks human histone lysine methyltransferase G9a; Q96KQ7; G9a H3K9 monomethylation, AlphaScreen, 2 h; Potency, µM (series often up to 102 µM), for the others: at the highest dose activity, negative = inhibition, hits mostly inhibitors; hit rate 8.8% among 350,000; also: % is scaled to controls: 0 for no effect and ±100 for the full control effect; nearly all actives have a fitted effect of over 75% in size
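AlphaScreen read-out: biotin-H3K9 peptide (500 nM) methylation by 20 nM enzyme with 20 uM SAM, 2 h at room temperature after 15 min compound preincubation; anti-monomethyl H3K9 antibody plus donor/acceptor beads, 10 min dark.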
JMJD2A Tudor inh: blocks the human JMJD2A Tudor domain | AlphaScreen JMJD2A-Tudor / H3K4me3 peptide binding | AID 504339 | Potency, µM (doses to about 114 µM), without a hit: at the top dose activity change, negative = inhibition, actives largely listed as inhibitors | O75164 | hit rate 4.4% among 390,000; also: % is scaled to controls: 0 for no effect and ±100 for the full control effect; nearly all actives have a fitted effect of over 50% in size
Target sequence (O75164 whole entry, looked up, the tested form may be a part): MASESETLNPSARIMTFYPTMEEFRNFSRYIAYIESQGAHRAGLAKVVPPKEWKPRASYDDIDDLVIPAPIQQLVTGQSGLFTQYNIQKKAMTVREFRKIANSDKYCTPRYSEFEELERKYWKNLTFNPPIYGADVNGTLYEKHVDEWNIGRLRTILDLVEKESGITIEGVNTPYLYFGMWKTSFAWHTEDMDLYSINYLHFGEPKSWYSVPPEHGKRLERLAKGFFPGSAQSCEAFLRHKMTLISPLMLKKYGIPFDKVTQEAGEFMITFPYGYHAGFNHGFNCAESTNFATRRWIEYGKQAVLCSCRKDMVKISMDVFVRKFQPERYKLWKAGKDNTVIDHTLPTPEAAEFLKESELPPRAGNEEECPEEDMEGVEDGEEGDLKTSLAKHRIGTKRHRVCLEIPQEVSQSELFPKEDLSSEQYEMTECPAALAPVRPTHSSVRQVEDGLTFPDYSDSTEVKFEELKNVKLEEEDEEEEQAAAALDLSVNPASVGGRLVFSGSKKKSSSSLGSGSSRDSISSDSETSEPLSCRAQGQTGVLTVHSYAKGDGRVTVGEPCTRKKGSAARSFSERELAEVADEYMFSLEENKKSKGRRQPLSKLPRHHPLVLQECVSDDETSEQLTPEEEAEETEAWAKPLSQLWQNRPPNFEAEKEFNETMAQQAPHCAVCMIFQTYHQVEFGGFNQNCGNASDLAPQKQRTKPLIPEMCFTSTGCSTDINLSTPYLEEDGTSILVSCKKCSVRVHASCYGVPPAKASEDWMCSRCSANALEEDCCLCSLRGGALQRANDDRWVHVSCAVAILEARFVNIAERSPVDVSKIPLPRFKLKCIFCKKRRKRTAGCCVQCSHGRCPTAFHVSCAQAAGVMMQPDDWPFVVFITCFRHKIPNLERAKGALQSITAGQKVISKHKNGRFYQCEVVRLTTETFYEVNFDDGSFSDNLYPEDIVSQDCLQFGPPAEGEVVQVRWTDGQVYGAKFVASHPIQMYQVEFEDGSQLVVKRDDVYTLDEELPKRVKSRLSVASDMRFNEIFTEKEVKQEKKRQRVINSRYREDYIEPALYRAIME
BAZ2B block: BAZ2B (human) inhibition; AID 504333; AlphaScreen BAZ2B-H3K14Ac peptide displacement; hit rate 4.4% among 360,000; Potency, µM (titrated, usually from 114 µM), for inactives: top-dose activity change, negative = inhibition, actives largely listed as inhibitors; also: % is scaled to controls: 0 for no effect and ±100 for the full control effect; nearly all actives have a fitted effect of over 60% in size
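Compounds, titrated to a top concentration of 110 uM, were incubated 30 min at room temperature with preformed BAZ2B/acetyl-K14 H3 peptide complex (50 nM each). Proximity signal was measured by AlphaScreen after 20 min with beads.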
Sfp inh: blocks B. subtilis Sfp PPTase activity; Q9F4F7; Biochemical Sfp PPTase activity, qHTS; hit rate 3.5% among 310,000; Potency, µM, for inactives: largest response in the series, negative = inhibition, actives largely listed as inhibitors; AID 1490;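 also: the enzyme is Sfp with the accession as filed and its product quenches rhodamine fluorescence; 0% = enzyme reaction without inhibitor and -100% = no enzyme wells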
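Step 1, compound plus 15 nM Sfp-PPTase, 15 min, room temperature. Step 2, add rhodamine-CoA (5 uM) and BHQ-2-YbbR (12.5 uM). Step 3, read 525/598 nm fluorescence at 0 and 30 min.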
The depositor's hits bear a star; ? = inconclusive; . = no result given; [ ] = remark or other dose. This is a sample that favours compounds with a hit; in the whole collection about 12% have one here. Calls follow the shape of the dose curve; as a rule, active = well fitted curve in the direction sought with a large enough effect; inconclusive = small, poorly fitted or top-dose-only effect, or another doubt; inactive = no such curve, though single readings can be large; an effect the other way counts as inactive or inconclusive. Potency is read from the fitted curve at half-maximal effect.

SMILES	HP1b chromo inh	PLK1 PBD block	G9a block	JMJD2A Tudor inh	BAZ2B block	Sfp inh
O=[N+]([O-])NC1=NCN(Cc2ccco2)CN1Cc1ccco1	?	27µM*	-27%[59 µM]	?	-10%	?
O=c1[nH]c(=O)n(Cc2ccco2)c(O)c1C=NCCN1CCOCC1	46%	-17%	?	-9%	6%	-17%
CN(C)c1ccc(CN2CCc3nc(N4CCN(c5ccccn5)CC4)ncc3C2)cc1	28µM*	.	?	35µM*	25µM*	.
COc1ccccc1-c1n[nH]c(=S)n1Cc1ccco1	.	.	3.5µM*	.	?	20µM*
CC(C)(O)[C@@H]1[C@H]2OC(=O)[C@@H]1[C@]1(O)C[C@H]3O[C@]34C(=O)O[C@H]2[C@@]14C (tested in a mixture with another compound)	.	.	.	.	.	-13%
CCC(C)N1C(=O)/C(=C/c2ccc3c(c2)CCN3CCCCl)C(=O)NC1=S (stereo not given)	?	0.95µM*	13µM*	50µM*	50µM*	?
CON(C)C(=O)Nc1ccc(Br)cc1	.	.	.	.	.	8%
c1ccc(CN2CCc3nc4ccccc4cc3C2)cc1	21%	-8%	10%	-17%	-17%	8%
O=c1[nH]c(=O)n(-c2cccc3ccccc23)c(O)c1C=NCc1ccc2c(c1)OCO2	19%	-5%	-6%[59 µM]	-9%	-4%	5%
CN1CN=C(N[N+](=O)[O-])N(Cc2ccco2)C1	35%	-3%	-9%[59 µM]	-11%	-31%	10%
Cc1cccn2c(=O)c(/C=C(\C#N)c3nc4ccccc4s3)c(Oc3ccc(F)cc3)nc12	47%	.	-25%[59 µM]	-9%	-2%	.
Cc1ccc(OCC(=O)N2CCN(Cc3ccc4c(c3)OCO4)CC2)cc1C	16%	2%	-8%[12.7 µM]	-15%	?	7%
Cc1nn(C)c(C)c1-c1cccc2c1CCC(N(C)C)C2 (stereo not given)	.	.	9%[59 µM]	.	.	0%
CCc1nnc(NC(=O)CSc2ccc(-c3ccco3)nn2)s1	17%	0%	22µM*	9%	50µM*	28µM*
O=C(COc1ccc(Br)cc1)N1CCN(Cc2ccc3c(c2)OCO3)CC1	?	-8%	.	8.9µM*	50µM*	?
Cc1ccc2c(c1)C1CN(C)CCC1N2C(=O)c1cccs1 (stereo not given)	1%	-6%	9%	-14%	-20%	-3%
Cc1ccc2c(c1)C1CN(C)CCC1N2C(=O)Cc1cccs1 (stereo not given)	10%	-13%	79µM*	-20%	-4%	12%
CCCCn1c(-c2ccoc2C)n[nH]c1=S	9%	-14%	4µM*	7.9µM*	2%	-4%
Cc1ccc(Sc2ccc(C=C3C(=O)N(C)C(=O)N(C)C3=O)o2)cc1	?	0.53µM*	.	-28%	?	8.9µM*
CCN(CC)C(=O)N[C@H]1C=C2c3cccc4[nH]cc(c34)C[C@@H]2N(C)C1	.	.	?	.	.	4%
O=C1NC(=S)N(c2ccccc2F)C(=O)/C1=C\c1cccs1	-12%	7.5µM*	1.3µM*	50µM*	50µM*	11µM*
CCOC(=O)C1CCN(/C=C2\C(=O)NC(=S)N(CC)C2=O)CC1	67%	1%	-7%	-12%	-1%	79µM*
CC(C)=CCOc1c2occc2cc2ccc(=O)oc12	21%	27µM*	-13%[2.33 µM]	?	-3%	8%
CCN(CC)CCOC(=O)C(C)(c1ccccc1)c1ccccc1	.	.	-46%[12.7 µM]	.	.	4%
CC1CCN(c2ccccc2NC(=O)c2cc3ccccc3o2)CC1	86%	-9%	103%	29%	7%	4%
S=c1[nH]nc(C2CC2)n1Cc1ccccc1	-16%	?	6.3µM*	16µM*	.	56µM*
S=c1[nH]nc(-c2ccco2)n1Cc1ccccc1	-6%	-10%	?	7.1µM*	-25%	23%
COC(=O)c1ccc(N2C(=O)CC(N3CCC(n4c(=O)[nH]c5ccccc54)CC3)C2=O)cc1 (stereo not given)	44%	-9%	?	-25%	-1%	0%
